Shown are actives, neighbours in structure and some others; about 0.38% of the full set was active somewhere.
EPAC1 agonist = activates human EPAC1 exchange factor; O95398; EPAC1 agonist qHTS, biochemical assay; response scale: 100% = response to 6.5 mM cAMP; Potency, µM (highest dose often 154 µM), most hits filed as activators; actives 0.073% (n = 360,000); note: nearly all actives have a fitted effect of over 60% in size
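EPAC1 100 nM, Rap1B–BODIPY-GDP 250 nM, unlabeled GDP 50 uM; compound titration; 5 min RT; kinetic read ex480/em540 at 5-min intervals ×30 min; data normalized to 6.5 mM cAMP agonist control.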
EPAC1 antagonist = EPAC1 (human) antagonism | AID 720709 | actives 0.14% (n = 360,000) | EPAC1 GEF assay, Rap1b-BODIPY-GDP exchange fluorescence | Potency, µM (top dose mostly 115 µM), most hits filed as inhibitors; note: nearly all actives have a fitted effect of over 50% in size
EPAC2 agonist = EPAC2 (human) agonism. Q8WZA2. EPAC2 activation, biochemical qHTS; response scale: 100% = 6.5 mM cAMP response. Potency, µM (highest dose often 154 µM), usual class: activators. actives 0.079% (n = 360,000). AID 720711; note: nearly all actives have a fitted effect of over 50% in size
Target sequence (Q8WZA2 whole entry, looked up): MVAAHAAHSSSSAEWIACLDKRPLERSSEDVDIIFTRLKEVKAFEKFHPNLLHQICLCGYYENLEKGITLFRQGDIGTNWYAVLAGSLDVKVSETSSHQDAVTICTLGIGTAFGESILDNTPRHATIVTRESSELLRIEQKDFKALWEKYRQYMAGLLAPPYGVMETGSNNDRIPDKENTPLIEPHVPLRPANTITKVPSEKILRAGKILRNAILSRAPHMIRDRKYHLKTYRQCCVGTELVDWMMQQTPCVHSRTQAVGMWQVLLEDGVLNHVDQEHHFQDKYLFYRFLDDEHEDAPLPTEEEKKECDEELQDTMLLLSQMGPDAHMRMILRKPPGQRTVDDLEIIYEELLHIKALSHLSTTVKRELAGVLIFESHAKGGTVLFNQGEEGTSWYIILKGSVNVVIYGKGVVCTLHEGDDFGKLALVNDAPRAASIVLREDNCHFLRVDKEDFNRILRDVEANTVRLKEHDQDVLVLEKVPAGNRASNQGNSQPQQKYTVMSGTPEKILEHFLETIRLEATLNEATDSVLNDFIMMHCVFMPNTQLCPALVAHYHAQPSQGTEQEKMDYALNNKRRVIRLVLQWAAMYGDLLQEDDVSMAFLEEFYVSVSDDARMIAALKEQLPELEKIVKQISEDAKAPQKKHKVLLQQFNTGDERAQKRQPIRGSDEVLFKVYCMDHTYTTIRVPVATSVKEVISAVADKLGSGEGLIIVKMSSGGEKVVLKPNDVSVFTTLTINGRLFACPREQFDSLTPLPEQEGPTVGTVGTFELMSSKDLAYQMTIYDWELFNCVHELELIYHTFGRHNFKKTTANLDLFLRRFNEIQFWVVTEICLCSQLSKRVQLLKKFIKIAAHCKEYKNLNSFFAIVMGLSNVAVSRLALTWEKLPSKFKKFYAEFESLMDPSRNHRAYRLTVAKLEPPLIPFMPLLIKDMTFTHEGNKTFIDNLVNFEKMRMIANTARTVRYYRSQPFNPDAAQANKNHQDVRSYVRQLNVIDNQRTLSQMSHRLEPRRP
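Compounds were added across a concentration range to EPAC2 (100 nM), RAP1B-BODIPY-GDP (250 nM) and GDP (50 uM). After 5 min at room temperature, fluorescence was recorded at 5-min intervals for 30 min.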
EPAC2 antag = blocks human EPAC2 exchange factor | Q8WZA2 | EPAC2 GEF exchange of Rap1B-BODIPY-GDP, fluorescence | Potency, µM (titrated, usually from 114 µM), usual class: inhibitors | actives 0.18% (n = 360,000) | AID 720708; note: nearly all actives have a fitted effect of over 45% in size
A number is an active result; . = inactive; ? = inconclusive. Calls come from the whole dose curve; as a rule, active = well fitted curve in the direction sought with a large enough effect; inconclusive = small, poorly fitted or top-dose-only effect, or another doubt; inactive = no such curve, though single readings can be large; an effect the other way counts as inactive or inconclusive.

SMILES	EPAC1 agonist	EPAC1 antagonist	EPAC2 agonist	EPAC2 antag
Cc1ccc(N2C(=O)NC(=O)/C(=C\C=C\c3ccco3)C2=O)cc1	.	?	.	.
COc1ccc(OC)c(N2C(=O)/C(=C/c3ccco3)C(=O)NC2=S)c1	.	8.91µM	.	?
CN1/C(=C\C=C2C(=O)NC(=O)NC2=O)C(C)(C)c2ccccc21	?	.	.	.
CC(C)CCOP(=O)(c1ccc(N(C)C)cc1)C(O)c1ccc(Cl)cc1Cl (stereo not given)	.	.	.	35.5µM
O=C1NC(=O)N(Cc2ccccc2)C(=O)/C1=C\C=C\c1ccco1	.	56.2µM	.	.
Cc1ccccc1N(CC(=O)NC1CCCC1)C(=O)c1csnn1	.	?	.	.
COCCCn1c(N)c(C(=O)OCCOC)c2nc3ccccc3nc21	.	.	.	.
CCN1/C(=C/C=C/C2=[N+](CC)c3ccccc3C2(C)C)C(C)(C)c2ccccc21	56.2µM	.	17.8µM	.
Oc1c(Br)cc(Br)cc1Br	.	.	.	.
CCCCCn1c(NC(=O)c2ccco2)c(C(=O)OCC)c2nc3ccccc3nc21	.	50.1µM	.	39.8µM
Oc1c(Br)c(Br)c(Br)c(Br)c1Br	.	70.8µM	.	20µM
O=C1NC(=O)C(=Cc2cn(CCOc3ccc4c(c3)OCO4)c3ccccc23)C(=O)N1	.	.	100µM	.
Cc1ccc(N2C(=O)NC(=O)/C(=C\C=C\c3ccco3)C2=O)cc1C	.	56.2µM	.	.
O=c1oc(Cl)c(Cl)c2ccccc12	.	?	.	.
CC[C@@]1(C(=O)OC)N[C@H](CN(C)C(=O)Nc2ccc(OC)cc2)[C@@H]2C(=O)N(Cc3ccccc3)C(=O)[C@@H]21	.	.	?	.
Cc1nc(-c2cccc(NC(=O)c3ccc(Cl)c(S(=O)(=O)N4CCCC4)c3)c2)cs1	.	.	.	.
COc1ccc(N2C(=O)/C(=C/c3ccc(C)o3)C(=O)NC2=S)cc1	.	?	.	.
O=C(c1cc([N+](=O)[O-])ccc1N1CCNCC1)N1CCOCC1	.	.	.	.
O=C1NC(=O)N(Cc2ccco2)C(=O)/C1=C/C=C/c1ccco1	.	56.2µM	.	.
CCOC(=O)c1c(NS(=O)(=O)c2ccccc2)n(CCCOC)c2nc3ccccc3nc12	.	7.94µM	.	?
